# According to PubChem BioAssay AID493203 (National Center for Advancing Translational Sciences (NCATS), 2011):
# Inconclusive results are not listed. A number with no mark means an inactive call. Activity calls are given as the source filed them. The call rests on the fitted dose curve; in most records, active means well fitted activation curve with a large enough effect; inconclusive means small, poorly fitted or top-dose-only effect; inactive means flat fitted curve, though single readings scatter.
# Experiment: qHTS Assay for NPC1 Promoter Activators: Initial hit validation from the primary screen;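 on activity, positive = activation: reporter driven by the mutant form of the NPC1 promoter; % of control where 0% means no effect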
# Conditions: Huh7 NPC1 promoter-luciferase reporter, luminescence, 24 h; series mostly up to 46.1 µM; activity, positive = activation: at the top concentration
# How it was run: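 Promoter activation measured as luciferase luminescence (Amplite reagent, 10 minutes ambient) after 24 hours' compound exposure at 37C. Cells: NPC1-luciferase Huh7, 1500 per well, reduced-serum OP-MEM I plus 10% FBS.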
# Potency means the concentration at half of the fitted maximal effect.
SMILES,"activity, positive = activation [%]",Potency
Brc1ccccc1-c1nnc(CSc2nnc3sc4ccccc4n23)o1,11.6,–
COc1ccc(C)cc1N(C(=O)CNC(=O)c1ccco1)C(C(=O)NC1CCCC1)c1cccnc1 (centres undefined),-7.29,–
COc1ccc(-c2csc(Nc3ncccn3)n2)cc1C,–,0.25 µM (active)
Nc1c(N(CCO)C(=O)/C=C/c2ccco2)c(=O)[nH]c(=O)n1Cc1ccccc1,-2.89,–
CCOc1ccc(CNC(=O)C2CCCN(S(C)(=O)=O)C2)cc1OC (centres undefined),8.81,–
CCCCCCOc1ccc(OC(=O)c2cccnc2)cc1,–,19.9 µM (active)
CC(=O)Nc1nnc(SCC(=O)NCCOc2ccccc2)s1,2.05,–
Cc1ccc(C2C3=C(CC(C)(C)CC3=O)N(CCN3CCOCC3)C3=C2C(=O)CC(C)(C)C3)cc1,-3.06,–
COc1ccc(NC(=O)CN(C)C(=O)c2ccc(=O)[nH]c2)cc1,0.198,–
COc1ccc(S(=O)(=O)N2CCCC(C(=O)NCc3ccncc3)C2)cc1Cl (centres undefined),5.51,–
Nc1nc(SCCO)[nH]c(=O)c1NC(=O)c1ccco1,2.14,–
CC(Sc1ncnc2c1cnn2-c1ccccc1)C(=O)Nc1ccc(N2CCOCC2)cc1 (centres undefined),5.76,–
COC(=O)c1ccccc1S(=O)(=O)NNC(=O)Nc1ccccc1,–,12.5 µM (active)
Cc1nc(-c2ccccn2)sc1C(=O)Nc1ccc(F)cc1F,–,15.8 µM (active)
